Experimental data reported in the antibiotic and cytotoxicity screens of Wong et al. (2023).
About 3,300 (8.5%) of roughly 39,000 compounds were called active. The entries come from a sample that favours actives as a whole.

What follows are molecules tested on HepG2 (assay: cytotoxicity call (relative viability < 0.9)). Settings: 10 µM.

Compound | cytotoxicity call
C[C@@H]1CCCCO[C@@H](CN(C)S(=O)(=O)c2ccc(F)cc2)[C@@H](C)CN([C@@H](C)CO)C(=O)c2cc(NC(=O)Nc3cccc4ccccc34)ccc2O1 | inactive
C[C@@H]1CCCCO[C@H](CN(C)C(=O)Nc2ccc(F)cc2)[C@@H](C)CN([C@H](C)CO)C(=O)c2cc(NS(=O)(=O)c3cccs3)ccc2O1 | inactive
CO[C@H]1CN(C)C(=O)c2ccc(NC(=O)Nc3cccc(Cl)c3)cc2OC[C@@H](C)N(C(=O)Nc2c(C)noc2C)C[C@H]1C | inactive
C[C@H](CO)N1C[C@H](C)[C@@H](CN(C)C(=O)Nc2cccc3ccccc23)Oc2ccc(NS(=O)(=O)c3ccc(Cl)cc3)cc2CC1=O | inactive
COc1ccc(NC(=O)Nc2ccc3c(c2)C(=O)N([C@H](C)CO)C[C@H](C)[C@@H](CN(C)Cc2ccc(Cl)c(Cl)c2)O3)cc1 | inactive
O=c1nc(NCc2cccnc2)cn[nH]1 | inactive
C[C@@H]1CCCCO[C@H](CN(C)Cc2ccc(Cl)c(Cl)c2)[C@@H](C)CN([C@@H](C)CO)C(=O)c2cc(N(C)C)ccc2O1 | inactive
CC1CCC2C(C)C(O)OC3OC4(C)CCC1C32OO4 (stereo not drawn) | active
C[C@H]1CN([C@@H](C)CO)C(=O)Cc2cc(NS(=O)(=O)c3cn(C)cn3)ccc2O[C@@H]1CN(C)CC1CCCCC1 | inactive
Cc1ccc(S(=O)(=O)N(C)C[C@@H]2Oc3ccc(NC(=O)CCCN(C)C)cc3C(=O)N([C@@H](C)CO)C[C@H]2C)cc1 | inactive
C[C@H]1CN([C@@H](C)CO)C(=O)c2cccc(NC(=O)Nc3cccc4ccccc34)c2O[C@@H]1CN(C)C(=O)Nc1ccccc1 | inactive
O=C1O[C@@H](c2ccccc2)[C@@H](c2ccccc2)N2[C@@H](c3ccc(OCCO)cc3)[C@]3(C(=O)Nc4ccc(C#CC5=CCCCC5)cc43)[C@@H](C(=O)N3CCCCCCC3)[C@H]12 | active
CO[C@@H]1CN(C)C(=O)c2cc(NS(=O)(=O)c3cn(C)cn3)ccc2OC[C@@H](C)N(CC2CC2)C[C@H]1C | inactive
Cc1cc(C(=O)Nc2cccc3c2O[C@@H](CN(C)Cc2ccc4c(c2)OCO4)[C@@H](C)CN([C@@H](C)CO)C3=O)n(C)n1 | inactive
CC(C)(C)OC(=O)CC[C@]1(C(=O)NCc2ccccc2)N=C(c2ccc(OCCCO)cc2)O[C@H]1c1ccccc1 | active
CC1COC2=C1C(=O)C(=O)c1c2ccc2c1CCCC2(C)C (stereo not drawn) | active
C[C@H]1CN([C@@H](C)CO)C(=O)c2cccc(NS(=O)(=O)c3ccc(Cl)cc3)c2O[C@H]1CN(C)C(=O)Nc1ccc(C(F)(F)F)cc1 | inactive
C[C@H](CO)N1C[C@H](C)[C@H](CN(C)C(=O)Cc2ccccc2)OCCCC[C@H](C)Oc2ccc(NS(=O)(=O)c3ccc(Cl)cc3)cc2C1=O | inactive
Cc1ccc(S(=O)(=O)N(C)C[C@@H]2OCCCC[C@@H](C)Oc3ccc(NC(=O)NC4CCCCC4)cc3C(=O)N([C@H](C)CO)C[C@H]2C)cc1 | active

Compound | cytotoxicity call
C[C@@H]1CN([C@@H](C)CO)C(=O)c2cc(NC(=O)Nc3ccc4c(c3)OCO4)ccc2O[C@@H]1CN(C)S(C)(=O)=O | inactive
Cc1cn([C@H]2C[C@H](F)[C@@H](CO)O2)c(=O)[nH]c1=O | inactive
COc1ccc2c3c(n(c2c1)C)[C@@H](CO)N(CC1CCOCC1)C[C@]13CN(C1)C(=O)c1cccc(c1)F | inactive
CCCNC(=O)N1C[C@]2(CCN(CC2)S(=O)(=O)c2ccccc2)c2c(n(c3cc(ccc23)OC)C)[C@H]1CO | inactive
COc1ccc(NC(=O)Nc2ccc3c(c2)C(=O)N([C@@H](C)CO)C[C@H](C)[C@H](CN(C)Cc2ccc(C(F)(F)F)cc2)OCCCC[C@@H](C)O3)cc1 | inactive
C[C@@H]1CN([C@@H](C)CO)C(=O)c2cccc(NC(=O)c3cnccn3)c2O[C@H]1CN(C)CC1CCCCC1 | inactive
C[C@H](CO)N1C[C@H](C)[C@H](CN(C)Cc2ccncc2)Oc2c(NS(=O)(=O)c3cccs3)cccc2C1=O | inactive
Cc1ccc(S(=O)(=O)Nc2ccc3c(c2)C(=O)N([C@H](C)CO)C[C@@H](C)[C@@H](CN(C)Cc2ccc(C(F)(F)F)cc2)O3)cc1 | active
C[C@H](CO)N1C[C@H](C)[C@H](CN(C)C(=O)Nc2cccc3ccccc23)Oc2ncc(-c3cccc(F)c3)cc2C1=O | inactive
COc1ccc(S(=O)(=O)Nc2cccc3c2O[C@@H](CN(C)Cc2ccc(Oc4ccccc4)cc2)[C@@H](C)CN([C@@H](C)CO)C3=O)cc1 | inactive
Cc1ccc(S(=O)(=O)N(C)C[C@@H]2Oc3ccc(NC(=O)Cn4cnnn4)cc3CC(=O)N([C@@H](C)CO)C[C@@H]2C)cc1 | inactive
C[C@H](CO)N1C[C@H](C)[C@@H](CN(C)C(=O)Nc2ccccc2)Oc2ccc(NC(=O)CCN3CCOCC3)cc2CC1=O | inactive
C[C@@H]1CN([C@H](C)CO)C(=O)c2cccc(NC(=O)Nc3ccc4c(c3)OCO4)c2O[C@H]1CN(C)Cc1ccc(C(F)(F)F)cc1 | active
C[C@@H]1CN([C@H](C)CO)C(=O)c2cccc(NS(C)(=O)=O)c2O[C@@H]1CN(C)C(=O)Nc1ccc2c(c1)OCO2 | inactive
Cc1noc(C)c1S(=O)(=O)N(C)C[C@@H]1Oc2ccc(NS(=O)(=O)c3cn(C)cn3)cc2CC(=O)N([C@@H](C)CO)C[C@H]1C | inactive
C[C@@H]1CCCCO[C@H](CN(C)CC2CCCCC2)[C@@H](C)CN([C@H](C)CO)C(=O)c2cc(NC(=O)Nc3ccc(F)cc3)ccc2O1 | inactive
C[C@H]1CCCCO[C@H](CN(C)C(=O)Nc2ccc(C(F)(F)F)cc2)[C@@H](C)CN([C@@H](C)CO)C(=O)c2cc(NC(=O)c3ccccc3)ccc2O1 | inactive
C[C@@H]1CN([C@H](C)CO)C(=O)Cc2cc(NC(=O)CCCCCC(=O)Nc3ccccc3N)ccc2O[C@H]1CN(C)Cc1ccc(C(F)(F)F)cc1 | inactive
C[C@H](CO)N1C[C@H](C)[C@@H](CN(C)S(=O)(=O)c2ccc(F)cc2)Oc2ncc(Br)cc2C1=O | inactive
